PubChem BioAssay AID720518 (National Center for Advancing Translational Sciences (NCATS), 2013)
Results filed as inconclusive are left out. Unmarked numbers belong to inactive results. Active and inactive are the calls of the source. The call rests on the fitted dose curve.

assay: qHTS for Inhibitors of Cell Surface uPA Generation: Wild-type Protective Antigen (WT-PrAg) Counterscreen for Cherry-picked Compounds; settings: cells, WT protective antigen toxicity counterscreen; series mostly up to 115 µM; activity (protection): at the top concentration; on activity (protection): 0% is about no effect
Potency means the concentration at half of the fitted maximal effect.

Row | SMILES | activity (protection) [%] | Potency
1 | COc1ccc2cc(CCNC(=O)c3ccc4c(c3)OCO4)c(=O)[nH]c2c1 | -0.196 | 
2 | Cc1cc(C)n(-c2cc(C(=O)O)cc(C(=O)O)c2)n1 | -0.913 | 
3 | COc1ccc(C(=O)CC2(C(=O)O)CCCCC2)cc1 | -0.719 | 
4 | COc1cc2c(cc1OC)CN(C(=O)c1ccc(-c3ccccc3)cc1)CC2 | -2.51 | 
5 | CCN(CC)CC(=O)Nc1sc2c(c1C(=O)c1ccccc1OC)CCC2 |  | 9.27 µM (active)
6 | COc1cccc(CN(C)C(=O)c2cc(S(=O)(=O)N3CCCC3)ccc2C)c1OC | -0.352 | 
7 | COc1ccc(-n2ncc3c(=O)n(CC(=O)NC(C)C)cnc32)cc1 | -0.469 | 
8 | COc1ccc(S(=O)(=O)N2CCN(Cc3ccccc3)CC2)c(C)c1 | -1.97 | 
9 | COCCCN1CC23C=CC(O2)C(C(=O)O)C3C1=O (stereo not given) | -0.168 | 
10 | [N-]=[N+]=NC1C[C@H](n2ccc(=O)[nH]c2=O)O[C@@H]1CO (stereo not given in full) | -0.831 | 
11 | CC(C)(C)C(=O)NCCc1nc2ccccc2n1CC(=O)c1ccc(Cl)cc1 | -0.94 | 
12 | Cn1cccc1Cc1nnc(SCC(=O)Nc2ccc3c(c2)OCCO3)n1-c1ccc(F)cc1 | -1.41 | 
13 | O=C(COC(=O)c1ccc2ncsc2c1)NCc1cccc(Cl)c1 | -0.608 | 
14 | CC(C)C[C@H]1CN([C@@H](CC(C)C)CN2CCCC2CN2C(=S)NC[C@@H]2Cc2ccc(O)cc2)C(=S)N1CC1CCCCC1 (stereo not given in full) | -0.649 | 
15 | O=C1N[C@@H](Cc2c[nH]c3ccccc23)C(=O)N[C@H]1Cc1ccccc1 | 1.55 | 
16 | CC(=O)c1cccc(NC(=O)N2C3CCC2CC(O)(c2cccnc2)C3)c1 (stereo not given) | 2.27 | 
17 | O=C1CCCC/C1=C\Nc1ccc(S(=O)(=O)Nc2cnc3ccccc3n2)cc1 | -0.866 | 
18 | O=C(CN1CCOC1=O)N1CCCC(Nc2ccc(F)c(F)c2)C1 (stereo not given) | -0.513 | 
19 | CC(C)c1ccc(NC(=O)COc2ccc(S(=O)(=O)N3CCOCC3)cc2)cc1 | 0.0707 | 
20 | Cc1cccc(CNc2ccc(C(CC(N)=O)NC(=O)c3cccc(Br)c3)cc2[N+](=O)[O-])c1 (stereo not given) | 0.204 | 

Row | SMILES | activity (protection) [%] | Potency
21 | COc1ccc([C@@H]2[C@@H]3C(=O)N(C(C)(C)C)C(=O)[C@@H]3[C@]3(C)C(=O)N(c4cccc(Cl)c4)C(=O)N23)cc1 | 2.55 | 
22 | Cc1cc(N)n(Cc2ccc(Cl)cc2)n1 | -0.742 | 
23 | COCCNS(=O)(=O)c1cc(OC)c(C)cc1C | 1.58 | 
24 | COc1ccc(N2CC(C(=O)Nc3nnc(SCCC4OCCO4)s3)CC2=O)cc1 (stereo not given) | -0.992 | 
25 | CCOC(=O)C1CCN(CC(=O)Nc2cc(C)nn2-c2nc3ccccc3s2)CC1 | 12.1 | 
26 | CN(c1ccccc1)S(=O)(=O)c1ccc(C(=O)Nc2nnc(C3CC3)o2)cc1 | -1.7 | 
27 | C=CCNC(=S)NCC=C | 1.06 | 
28 | Cc1ccc(C(CC(=O)N2CCCC2)c2ccccc2)c(O)c1 (stereo not given) | -0.548 | 
29 | CC1(C)Oc2ccc3ccc(=O)oc3c2[C@@H](O)[C@H]1O | -0.534 | 
30 | COC(=O)[C@H](CC(C)C)N(Cc1ccccc1)S(=O)(=O)N(Cc1ccc(OC)cc1)[C@@H](CC(C)C)C(=O)OC | 1.45 | 
31 | CN(/N=C/c1cc(Cl)cc(Cl)c1O)C(=S)NC(C)(C)C | -2.11 | 
32 | Cc1ccc(-n2c(O)c(C=NCCN3CCNCC3)c(=O)[nH]c2=S)cc1 | 6.27 | 
33 | COc1cccc(C(=O)NCc2ccc3[nH]c(C)cc3c2)c1 | -0.861 | 
34 | COc1ccccc1CCNC(=O)C(=O)NCC1OCCN1S(=O)(=O)c1ccc(OC)c(OC)c1 (stereo not given) | -0.951 | 
35 | O=C(Nc1ccc(N2CCOCC2)cc1)c1ccc(Cl)c(S(=O)(=O)N2CCCC2)c1 | -0.904 | 
36 | Cc1cc(=O)[nH]c(=S)[nH]1 | -1.26 | 
37 | COc1ccc(/C(C)=N/N2CCOCC2)c(O)c1 | 1.21 | 
38 | COc1ccc(CCN=c2c([N+](=O)[O-])nn(-c3cccc(C)c3)n2O)cc1OC | -2.53 | 
39 | CCCN1CCN(C2CCCCC2NS(=O)(=O)c2ccc(Cl)cc2)CC1 (stereo not given) | 9.95 | 
40 | O=C(CCS(=O)(=O)c1ccc2c(c1)NC(=O)CS2)NCCc1ccc(Cl)cc1 | 0.14 | 
